Values joined by “and” are separate entries in the source; they are usually repeats but may differ in a detail not shown here. Equal entries are not always repeated. The whole screen tested about 5,500 compounds, of which about 2,000 (36%) were called active. Another 18% or so got no clear call; they are omitted. Cut-off read from the data, not from the text of the source: active = normalized growth mostly below about 0.91 (no sharp cut-off); inconclusive = no clear call, values can overlap the other calls; inactive = mostly above about 0.92. The list shows a part of the results.
Experiment: chemical genetic growth profiling, strain panel (AID 1159580);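 note: tested at 20 µM; growth read once vehicle control cultures reached saturation at 30 °C; 1 = growth at the plate median or of vehicle wells; lower values mean less growth of the strain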
Details: S. cerevisiae deletion strains, growth OD

Measured: normalized growth

CNCCCN1c2ccccc2CCc2ccccc21
inactive: locus YAL013W, strain DEP1, hits give low values 0.993 | locus YAL021C, strain ccr4, hits give low values 1 | locus YAL026C, strain drs2, hits give low values 0.985 | locus YAL030W, strain snc1, hits give low values 1.03 | locus YAL040C, strain CLN3, hits give low values 1 | locus YBL061C, strain skt5, hits give low values 1.02 | locus YBR009C, strain hhf1, hits give low values 0.972 | locus YBR021W, strain FUR4, hits give low values 1 | locus YBR023C, strain chs3, hits give low values 1.02 | locus YBR171W, strain sec66, hits give low values 1.03 | locus YBR229C, strain ROT2, hits give low values 1.01 | locus YBR231C, strain swc5, hits give low values 1.02 | locus YBR279W, strain paf1, hits give low values 0.996 | locus YCL011C, strain gbp2, hits give low values 0.994 | locus YCL016C, strain dcc1, hits give low values 0.988 | locus YCL029C, strain bik1, hits give low values 1 | locus YCL061C, strain MRC1 (second series), hits give low values 0.994 | locus YCL061C, strain MRC1, hits give low values 1.04 | locus YCL069W, strain vba3, hits give low values 1.02 | locus YCR088W, strain abp1, hits give low values 1.02 | locus YDL005C, strain med2, hits give low values 1.03 | locus YDL035C, strain GPR1, hits give low values 1.02 | locus YDL040C, strain nat1, hits give low values 1.02 | locus YDL074C, strain BRE1, hits give low values 1 | locus YDL101C, strain DUN1, hits give low values 1 | locus YDL134C, strain PPH21, hits give low values 1.02 | locus YDL185W, strain tfp1, hits give low values 1 | locus YDL192W, strain arf1, hits give low values 0.997 | locus YDR001C, strain nth1, hits give low values 1.02 | locus YDR069C, strain doa4, hits give low values 1.05 | locus YDR101C, strain arx1, hits give low values 1.01 | locus YDR137W, strain rgp1, hits give low values 1.1 | locus YDR150W, strain NUM1, hits give low values 1.01 | locus YDR159W, strain sac3, hits give low values 0.987 | locus YDR162C, strain NBP2, hits give low values 1.02 | locus YDR195W, strain ref2 1.07 | locus YDR297W, strain sur2, hits give low values 1.03 | locus YDR318W, strain mcm21, hits give low values 0.993 | locus YDR334W, strain swr1, hits give low values 1.01 | locus YDR335W, strain msn5, hits give low values 1.02 | locus YDR363W, strain ESC2, hits give low values 0.997 | locus YDR388W, hits give low values 0.992 | locus YDR392W, strain spt3, hits give low values 0.91 | locus YDR502C, strain sam2, hits give low values 1.01 | locus YEL003W, strain gim4, hits give low values 1.02 | locus YEL037C, strain rad23, hits give low values 1.01 | locus YEL061C, strain CIN8 (second series), hits give low values 1.01 | locus YEL061C, strain CIN8, hits give low values 1.01 | locus YER002W, strain NOP16, hits give low values 0.983 | locus YER015W, strain faa2, hits give low values 1.01 | locus YER016W, strain bim1, hits give low values 0.991 | locus YER110C, hits give low values 0.999 | locus YER111C, strain swi4, hits give low values 1.01 | locus YER155C, strain BEM2 (second series), hits give low values 1.05 | locus YER155C, strain BEM2, hits give low values 1.01 | locus YER167W, strain BCK2, hits give low values 1.01 | locus YFR010W, strain ubp6, hits give low values 1.01 | locus YGL078C, strain dbp3, hits give low values 0.994 | locus YGL086W, strain mad1, hits give low values 0.991 | locus YGL167C, strain pmr1, hits give low values 1.02 | locus YGL173C, strain kem1, hits give low values 1.02 | locus YGL227W, strain vid30, hits give low values 1.01 | locus YGL240W, strain doc1, hits give low values 1.06 | locus YGL248W, strain PDE1, hits give low values 0.992 | locus YGL253W, strain hxk2, hits give low values 0.996 | locus YGR135W, strain pre9, hits give low values 0.986 | locus YGR252W, strain gcn5, hits give low values 0.94 | locus YHR013C, strain ard1, hits give low values 0.984 | locus YHR027C, strain rpn1, hits give low values 0.999 | locus YHR030C, strain SLT2, hits give low values 1.01 and 1.02 | locus YHR079C, strain IRE1 (second series), hits give low values 1 | locus YHR079C, strain IRE1, hits give low values 1.01 | locus YHR094C, strain hxt1, hits give low values 0.995 | locus YHR129C, strain ARP1, hits give low values 1.01 | locus YHR142W, strain chs7, hits give low values 0.993 | locus YHR200W, strain rpn10, hits give low values 1.01 | locus YIL066C, strain RNR3, hits give low values 1.01 | locus YIL073C, strain SPO22, hits give low values 0.964 | locus YIL125W, strain kgd1, hits give low values 1 | locus YIR030C, strain dcg1, hits give low values 0.999 | locus YJL092W, strain hpr5, hits give low values 1.01 | locus YJL095W, strain BCK1 (second series), hits give low values 1.01 | locus YJL095W, strain BCK1, hits give low values 0.979 and 1.02 | locus YJL115W, strain asf1, hits give low values 0.999 | locus YJL129C, strain trk1, hits give low values 1.04 | locus YJL134W, strain LCB3, hits give low values 1 | locus YJL154C, strain vps35, hits give low values 1.01 | locus YJL164C, strain tpk1, hits give low values 0.984 | locus YJL166W, strain qcr8, hits give low values 1.06 | locus YJL168C, strain set2, hits give low values 1 | locus YJL187C, strain SWE1 (second series), hits give low values 0.998 | locus YJR043C, strain POL32, hits give low values 1.01 | locus YJR066W, strain TOR1, hits give low values 0.98 | locus YJR075W, strain HOC1, hits give low values 0.968

Source: PubChem BioAssay AID1159580 (chemical genetic matrix, 2015)
